{"source": "PubChem BioAssay AID1851", "about": "(National Center for Advancing Translational Sciences (NCATS), 2009)", "note": "Values joined by “and” are separate entries in the source; they are usually repeats but may differ in a detail not shown here. Equal entries are not always repeated. The campaign covered roughly 16,000 compounds. About 2,600 (16%) were called active. Inconclusive results (about 20%) are left out. Not all results are given here. Values without a mark were called inactive. Calls come from the whole dose curve; as a rule, active = well fitted curve in the direction sought with a large enough effect; inconclusive = small, poorly fitted or top-dose-only effect, or effect the other way; inactive = no such curve, though single readings can be large or run the other way. % is set by controls: 0 for no effect and ±100 for the full control effect.", "data": [{"molecular_target": "Cytochrome P450 2D6 (Homo sapiens) (UniProt P10635)", "sequence (P10635 whole entry, looked up)": "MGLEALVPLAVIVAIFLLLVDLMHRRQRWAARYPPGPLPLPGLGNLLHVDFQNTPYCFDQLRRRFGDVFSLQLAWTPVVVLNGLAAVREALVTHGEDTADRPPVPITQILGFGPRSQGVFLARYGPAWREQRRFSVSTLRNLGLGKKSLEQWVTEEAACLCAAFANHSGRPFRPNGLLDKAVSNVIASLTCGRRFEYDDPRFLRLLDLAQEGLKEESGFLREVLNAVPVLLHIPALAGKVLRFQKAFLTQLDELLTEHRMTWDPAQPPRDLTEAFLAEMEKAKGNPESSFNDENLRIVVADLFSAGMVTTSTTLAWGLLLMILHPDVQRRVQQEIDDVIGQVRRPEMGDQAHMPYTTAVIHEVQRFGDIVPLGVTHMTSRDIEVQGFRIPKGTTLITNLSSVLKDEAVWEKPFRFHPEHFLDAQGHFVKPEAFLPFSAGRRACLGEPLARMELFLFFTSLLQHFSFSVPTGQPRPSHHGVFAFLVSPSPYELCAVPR", "assay": "Cytochrome panel assay with activity outcomes", "details": "recombinant CYP, pro-luciferin dealkylation, luminescence, p450-cyp2d6; series mostly up to 57.1 µM", "values": [{"compound": "O=C(c1ccccc1)[C@@H]1O[C@H]1c1ccc(-c2ccccc2)cc1", "AC50": "inactive"}, {"compound": "O=C(O)c1cc(-c2ccc3cc4c(cc3c2)OCO4)nc2ccccc12", "activity, negative = inhibition": "-6.77% [at 11.4 µM]"}, {"compound": "C/C(=N\\NC(=O)c1ccncc1)c1ccc2ccccc2c1O", "activity, negative = inhibition": "-2.13% [at 11.4 µM]"}, {"compound": "C/C(CCC(=O)OC[C@@H]1O[C@H](C#Cc2ccccc2)C=C[C@@H]1Oc1ccc(C)cc1)=N/O[C@@H](C)c1cn([C@H](CO)Cc2ccccc2)nn1", "activity, negative = inhibition": "-5.83% [at 11.4 µM] and -8.36% [at 11.4 µM]"}, {"compound": "COCCNc1ncnc2ccc(-c3ccoc3)cc12", "AC50": "inactive"}, {"compound": "O=C(O)c1ccc(C(=O)Nc2cccc3ccccc23)c(C(=O)O)c1", "activity, negative = inhibition": "10.4% [at 11.4 µM]"}, {"compound": "CCCC(=O)Nc1nc2n(n1)C(c1ccccc1)CC(=O)N2", "note": "(centres undefined)", "AC50": "inactive"}, {"compound": "O=CN1CCN(C[C@H](O)CN2CCCCC2)CC1", "activity, negative = inhibition": "9.19% [at 11.4 µM]"}, {"compound": "O=C(Nc1cc(C(=O)Nc2ccc(S(=O)(=O)O)cc2S(=O)(=O)O)cc(C(=O)Nc2ccc(S(=O)(=O)O)cc2S(=O)(=O)O)c1)Nc1cc(C(=O)Nc2ccc(S(=O)(=O)O)cc2S(=O)(=O)O)cc(C(=O)Nc2ccc(S(=O)(=O)O)cc2S(=O)(=O)O)c1", "AC50": "inactive"}, {"compound": "CN(C)CCNS(=O)(=O)N(C)C", "activity, negative = inhibition": "5.07% [at 11.4 µM]"}, {"compound": "O=S(=O)(O)c1ccc(N=Nc2ccc3c(S(=O)(=O)O)cccc3c2O)c2ccccc12", "activity, negative = inhibition": "-18.7% [at 11.4 µM]"}, {"compound": "O=C(Cc1c[nH]c2ccccc12)OCC(=O)c1ccccc1", "AC50": "inactive"}, {"compound": "COc1cc2nc(N3CC=[N+](C(=O)c4ccco4)CC3)nc(N)c2cc1OC", "AC50": "inactive"}, {"compound": "CC(C)NC[C@@H](O)COc1ccc(COCCOC(C)C)cc1", "AC50": "inactive"}, {"compound": "Cc1cc(C(=O)CC#N)c(C)n1CC(F)(F)F", "AC50": "inactive"}, {"compound": "Cc1cc(Nc2ccccc2)nc(N)n1", "AC50": "11.2 µM (active)"}, {"compound": "C[C@@H]1CN2[C@H](c3ccc(Br)cc3)[C@H](C)CC[C@H]2C(=O)O1", "activity, negative = inhibition": "-10.6% [at 11.4 µM]"}, {"compound": "CO[C@H]1COC(=O)[C@@H](Cc2ccccc2)NC(=O)[C@@H](C)COC(=O)C/C=C\\[C@@H]1C", "activity, negative = inhibition": "2.58% [at 11.4 µM]"}, {"compound": "Cc1nc2cnc(N3CCOCC3)nc2n(C)c1=O", "AC50": "inactive"}, {"compound": "CC(C)OC(=O)CC12CN(C)CC(CC(=O)OC(C)C)(CN(C)C1)C2=O", "AC50": "2.51 µM (active)"}, {"compound": "CC1(C)C(=O)C(c2ccccc2)=C2CN3C(=O)N(CCc4ccccc4)C(=O)C3(Cc3ccccc3)C=C21", "note": "(centres undefined)", "AC50": "inactive"}, {"compound": "COC(=O)c1c(-c2cc(OC)c(OC)c(OC)c2)c2ccc(OCc3ccccn3)cc2c(=O)n1-c1ccc(N)cc1", "AC50": "inactive"}, {"compound": "COc1ccc(-c2nc(N)c3ncn([C@H]4O[C@@H](CO)[C@@H](O)[C@@H]4O)c3n2)cc1", "activity, negative = inhibition": "1.32% [at 11.4 µM]"}, {"compound": "COc1ccc(CCn2c(=N)c(C(=O)NCc3ccco3)cc3c(=O)n4ccccc4nc32)cc1", "AC50": "1.12 µM (active)"}, {"compound": "CCC(C)(C)c1ccc(Oc2cccc(C(=O)O)c2)cc1", "activity, negative = inhibition": "13.3% [at 11.4 µM]"}, {"compound": "COCCCNC(=O)CN(c1ccc(OC)cc1)S(=O)(=O)c1ccc(NC(C)=O)cc1", "AC50": "inactive"}, {"compound": "COc1ccc(C(=O)[C@H](Br)[C@H](Br)C(=O)O)cc1", "activity, negative = inhibition": "-14.6% [at 11.4 µM]"}, {"compound": "COc1ccc(C2=NC(C(F)(F)F)(C(F)(F)F)c3c(n(C)c(=O)n(C)c3=O)N2)cc1", "AC50": "inactive"}, {"compound": "Cc1cnn(-c2cc(N/N=C/c3ccccc3F)ncn2)c1", "AC50": "inactive"}, {"compound": "Cc1ccccc1-c1cc(C(=O)Nc2nc3c(s2)CCCC3)c2ccccc2n1", "AC50": "inactive"}, {"compound": "Clc1ccccc1OCCCCN1CCCC1", "AC50": "11.2 µM (active)"}, {"compound": "COC(=O)C1=C(C)NC(C)=C(C(=O)OC(C)C)[C@H]1c1cccc2nonc12", "activity, negative = inhibition": "3% [at 25.6 µM]"}, {"compound": "O=C(c1ccncc1)N1CCC2(CC1)CN(c1ccc(-c3ccccc3)cc1)C2", "AC50": "inactive"}, {"compound": "COc1ccc(NC(=O)N2CCCC3(CCN(C(=O)c4cccc(F)c4)CC3)C2)cc1", "AC50": "inactive"}, {"compound": "COc1ccc2[nH]cc(CCNc3ncnc4ccc(-c5c(C)noc5C)cc34)c2c1", "AC50": "6.31 µM (active)"}, {"compound": "Cc1cccc(OCC(=O)N2CCC(N3CCCCCC3)CC2)c1", "AC50": "4.47 µM (active)"}, {"compound": "COc1cccc(-c2nccc(NCc3ccc(OC)cc3OC)n2)c1", "AC50": "12.6 µM (active)"}, {"compound": "COc1ccccc1CNc1cc(-c2ccccc2Cl)ncn1", "AC50": "12.6 µM (active)"}, {"compound": "CC(Oc1ccccc1)C(=O)Nc1nc2c(s1)C(=O)CC(C)(C)C2", "note": "(centres undefined)", "AC50": "inactive"}, {"compound": "CC[C@@H]1OC(=O)[C@H](C)[C@H](O[C@@H]2C[C@](C)(OC)[C@H](O)[C@H](C)O2)[C@H](C)[C@H](O[C@@H]2O[C@@H](C)C[C@@H](N(C)C)[C@@H]2O)[C@](C)(O)C[C@H](C)[C@@H]2N[C@H](COCCOC)O[C@H]([C@@H]2C)[C@]1(C)O", "activity, negative = inhibition": "8.43% [at 25.6 µM]"}, {"compound": "COc1ccc(-c2nc3cnc(N4CCNCC4)nc3n(C)c2=O)cc1", "AC50": "inactive"}, {"compound": "CS(=O)(=O)Nc1cccc(-c2nc(NCc3ccccc3)c3ccccc3n2)c1", "AC50": "20 µM (active)"}, {"compound": "FC(F)(F)c1cnc(N2CCC(=NOCc3ccc(Cl)cc3)CC2)c(Cl)c1", "AC50": "inactive"}, {"compound": "CCC(CC)C(=O)Nc1ccc(C)c(O)c1", "AC50": "17.8 µM (active)"}, {"compound": "CCOC(=O)C1=C(C)NC(=O)NC1c1ccoc1", "note": "(centres undefined)", "AC50": "inactive"}, {"compound": "Cc1ccc(C(=O)NNC(=O)CSc2nnc3c(n2)[nH]c2ccc(F)cc23)cc1", "AC50": "inactive"}, {"compound": "O=C(C1CCN(S(=O)(=O)c2cccc3nsnc23)CC1)N1CCCc2ccccc21", "AC50": "inactive"}, {"compound": "c1ccc(Nc2ncnc3ccc(-c4ccc5c(c4)OCO5)cc23)cc1", "AC50": "0.126 µM (active)"}, {"compound": "COC(=O)c1nn(-c2ccc(OC)cc2)c(=O)cc1Oc1cccc(Cl)c1", "AC50": "inactive"}, {"compound": "CC1(C)CC(=O)C2=C(C1)Nc1cc3c(cc1C2c1ccc(F)cc1)OCO3", "note": "(centres undefined)", "AC50": "7.08 µM (active)"}, {"compound": "O=c1onc2n1-c1cc(Br)ccc1OC2", "AC50": "inactive"}, {"compound": "N[C@@H](Cc1[nH]nc2ccccc12)C(=O)O", "activity, negative = inhibition": "3.39% [at 11.4 µM]"}, {"compound": "CCOC(=O)c1ccc(S(=O)(=O)N2CCN(C)CC2)cc1", "AC50": "inactive"}, {"compound": "Cc1cc(C)c(O)c(Cc2cccc(Cc3cc(C)cc(C)c3O)c2O)c1", "activity, negative = inhibition": "12.6% [at 11.4 µM]"}, {"compound": "CC(=O)Nc1ccc(NC(=O)CSc2ncnn2-c2ccccc2)cc1", "AC50": "inactive"}, {"compound": "CNCCc1ccccn1", "AC50": "inactive"}, {"compound": "Nc1nonc1-c1noc(CCCN2C(=O)c3ccccc3C2=O)n1", "AC50": "inactive"}, {"compound": "Cc1cccc(C(=O)NC2CCN(C(=S)NCc3ccco3)CC2)c1", "AC50": "inactive"}, {"compound": "CCC(=O)N1CCn2c1nc1ccccc12", "AC50": "inactive"}, {"compound": "Cc1ccc2nc(N3CCN(S(=O)(=O)c4ccc5c(c4)OCCO5)CC3)c(C#N)cc2c1", "AC50": "inactive"}, {"compound": "N#Cc1c2n(c3c(=S)nc[nH]c13)CCCCC2", "AC50": "inactive"}, {"compound": "C[C@H](C(=O)c1ccccc1)[C@@H](c1ccccc1)N1CCOCC1", "activity, negative = inhibition": "-5.64% [at 11.4 µM]"}, {"compound": "O=C(c1ccccc1-c1nc(-c2ccccc2)no1)N1CCOCC1", "AC50": "inactive"}, {"compound": "COc1ccc2c(c1)-c1ccccc1S(=O)(=O)N2C(C)=O", "AC50": "inactive"}, {"compound": "COc1cccc(-c2ccc3ncnc(N(C)Cc4ccco4)c3c2)c1", "AC50": "10 µM (active)"}, {"compound": "CC(C)c1ccc2c(c1)CC[C@H]1[C@@](C)(CN)CCC[C@@]21C", "AC50": "1.26 µM (active)"}, {"compound": "COC(=O)[C@@H]1CC[C@H](C)[C@@H](c2ccc(C)cc2)N1C(=O)c1ccc(/C=N\\O[C@@H](C)c2cn([C@H]3COC[C@H]3O)nn2)cc1", "activity, negative = inhibition": "-10% [at 11.4 µM]"}, {"compound": "CCOC(=O)c1cc2c(C)n(-c3ccc(C)cc3)c(C)c2ccc1=O", "AC50": "inactive"}, {"compound": "CC(C)(O)c1cn(-c2nonc2N)nn1", "AC50": "inactive"}, {"compound": "C[C@H]1CC[C@H]2C(=O)N[C@H](Cc3ccccc3)C(=O)N2[C@@H]1c1ccccc1", "activity, negative = inhibition": "-17.6% [at 11.4 µM]"}, {"compound": "Nc1ccc(S(=O)(=O)c2ccc(NC(=O)c3cccnc3)cc2)cc1", "activity, negative = inhibition": "-2.49% [at 11.4 µM]"}, {"compound": "Cc1cc(C)c(C#N)c(SCS(=O)c2ccc(C(C)(C)C)cc2)n1", "note": "(centres undefined)", "AC50": "inactive"}, {"compound": "CCc1c(C)c(C#N)c2nc3ccccc3n2c1N1CCN(c2cc(C)ccn2)CC1", "AC50": "inactive"}, {"compound": "CCCCOC1(c2ccccc2)OC(=O)c2ccccc21", "note": "(centres undefined)", "AC50": "inactive"}, {"compound": "CCCCc1ccc(NC(=S)NCc2cccs2)cc1", "AC50": "4.47 µM (active)"}, {"compound": "CSC1(SC2=NCCN2)SC2(NCCN2)S1", "AC50": "3.98 µM (active)"}, {"compound": "C=C(Br)CN(C)CC(=C)Br", "activity, negative = inhibition": "9.77% [at 11.4 µM]"}, {"compound": "CNCCCC1c2ccccc2C=Cc2ccccc21", "AC50": "15.8 µM (active) and 3.98 µM (active)"}, {"compound": "Cc1cc(NC(=O)C2=C(O)c3ccccc3S(=O)(=O)N2C)no1", "activity, negative = inhibition": "-6.72% [at 25.6 µM]"}, {"compound": "Nc1cccc(OCc2nc(N)nc(N)c2-c2ccc(Cl)cc2)c1", "activity, negative = inhibition": "-14.7% [at 11.4 µM]"}, {"compound": "O=C(Nc1cccc2[nH]ncc12)c1ccc(F)cc1", "AC50": "inactive"}, {"compound": "O=C(NC(=S)Nc1cccc(Cl)c1N1CCCCC1)c1cccs1", "AC50": "inactive"}, {"compound": "CCNc1ncc2nc(-c3ccccc3)c(=O)n(CCc3ccccc3)c2n1", "AC50": "10 µM (active)"}, {"compound": "COc1ccccc1CN1CCC2(CC1)CCN(C(C)=O)CC2", "AC50": "5.01 µM (active)"}]}]}
